Where “and” joins values, the source holds several entries; their conditions need not be identical. Identical values can stand only once. Hit rate of the full screen: of about 5,500 compounds, about 2,000 (36%) were called active. Inconclusive results (about 18%) are left out. The list shows a part of the results. Unmarked numbers belong to inactive results. Cut-off read from the data, not from the text of the source: active = normalized growth mostly below about 0.91 (no sharp cut-off); inconclusive = no clear call, values can overlap the other calls; inactive = mostly above about 0.92.
Experiment: chemical genetic growth profiling, strain panel (AID 1159580);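 note: tested at 20 µM; growth read once vehicle control cultures reached saturation at 30 °C; 1 = growth at the plate median or of vehicle wells; lower values mean less growth of the strain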
Details: S. cerevisiae deletion strains, growth OD

## COc1ccc(-c2c(O)c3c(OC)c4c(cc3oc2=O)OC(C)(C)C=C4)cc1
Locus YAL013W, strain DEP1, stronger effect = lower value
  normalized growth: 0.959
Locus YAL021C, strain ccr4, stronger effect = lower value
  normalized growth: 0.938
Locus YAL026C, strain drs2, stronger effect = lower value
  normalized growth: 0.952
Locus YAL030W, strain snc1, stronger effect = lower value
  normalized growth: 0.951
Locus YBL061C, strain skt5, stronger effect = lower value
  normalized growth: 0.942
Locus YBR009C, strain hhf1, stronger effect = lower value
  normalized growth: 0.953
Locus YBR021W, strain FUR4, stronger effect = lower value
  normalized growth: 0.946
Locus YBR023C, strain chs3, stronger effect = lower value
  normalized growth: 0.947
Locus YBR171W, strain sec66, stronger effect = lower value
  normalized growth: 0.919
Locus YBR229C, strain ROT2, stronger effect = lower value
  normalized growth: 0.951
Locus YBR231C, strain swc5, stronger effect = lower value
  normalized growth: 0.954
Locus YBR279W, strain paf1, stronger effect = lower value
  normalized growth: 0.972
Locus YCL011C, strain gbp2, stronger effect = lower value
  normalized growth: 0.957
Locus YCL016C, strain dcc1, stronger effect = lower value
  normalized growth: 0.955
Locus YCL029C, strain bik1, stronger effect = lower value
  normalized growth: 0.937
Locus YCL061C, strain MRC1, stronger effect = lower value
  normalized growth: 0.945
Locus YCL069W, strain vba3, stronger effect = lower value
  normalized growth: 0.955
Locus YCR088W, strain abp1, stronger effect = lower value
  normalized growth: 0.947
Locus YDL005C, strain med2, stronger effect = lower value
  normalized growth: 0.966
Locus YDL035C, strain GPR1, stronger effect = lower value
  normalized growth: 1
Locus YDL040C, strain nat1, stronger effect = lower value
  normalized growth: 0.95
Locus YDL074C, strain BRE1, stronger effect = lower value
  normalized growth: 0.967
Locus YDL101C, strain DUN1, stronger effect = lower value
  normalized growth: 0.962
Locus YDL185W, strain tfp1, stronger effect = lower value
  normalized growth: 0.944
Locus YDL192W, strain arf1, stronger effect = lower value
  normalized growth: 0.959
Locus YDR001C, strain nth1, stronger effect = lower value
  normalized growth: 0.948
Locus YDR069C, strain doa4, stronger effect = lower value
  normalized growth: 0.992
Locus YDR101C, strain arx1, stronger effect = lower value
  normalized growth: 0.961
Locus YDR137W, strain rgp1, stronger effect = lower value
  normalized growth: 0.845 (active)
Locus YDR150W, strain NUM1, stronger effect = lower value
  normalized growth: 0.936
Locus YDR159W, strain sac3, stronger effect = lower value
  normalized growth: 1.01
Locus YDR162C, strain NBP2, stronger effect = lower value
  normalized growth: 0.962
Locus YDR195W, strain ref2
  normalized growth: 0.981
Locus YDR297W, strain sur2, stronger effect = lower value
  normalized growth: 1.02
Locus YDR318W, strain mcm21, stronger effect = lower value
  normalized growth: 0.936
Locus YDR334W, strain swr1, stronger effect = lower value
  normalized growth: 0.955
Locus YDR335W, strain msn5, stronger effect = lower value
  normalized growth: 0.971
Locus YDR388W, stronger effect = lower value
  normalized growth: 0.924 (active)
Locus YDR392W, strain spt3, stronger effect = lower value
  normalized growth: 0.725 (active)
Locus YDR502C, strain sam2, stronger effect = lower value
  normalized growth: 0.891 (active)
Locus YEL003W, strain gim4, stronger effect = lower value
  normalized growth: 0.958
Locus YEL037C, strain rad23, stronger effect = lower value
  normalized growth: 0.962
Locus YEL061C, strain CIN8 (second series), stronger effect = lower value
  normalized growth: 0.957
Locus YER015W, strain faa2, stronger effect = lower value
  normalized growth: 0.975
Locus YER016W, strain bim1, stronger effect = lower value
  normalized growth: 0.951
Locus YER110C, stronger effect = lower value
  normalized growth: 0.949
Locus YER111C, strain swi4, stronger effect = lower value
  normalized growth: 0.969
Locus YER155C, strain BEM2 (second series), stronger effect = lower value
  normalized growth: 0.963
Locus YER155C, strain BEM2, stronger effect = lower value
  normalized growth: 0.956
Locus YER167W, strain BCK2, stronger effect = lower value
  normalized growth: 0.954
Locus YFR010W, strain ubp6, stronger effect = lower value
  normalized growth: 0.967
Locus YGL078C, strain dbp3, stronger effect = lower value
  normalized growth: 0.99
Locus YGL086W, strain mad1, stronger effect = lower value
  normalized growth: 0.949
Locus YGL167C, strain pmr1, stronger effect = lower value
  normalized growth: 0.92
Locus YGL173C, strain kem1, stronger effect = lower value
  normalized growth: 0.958
Locus YGL227W, strain vid30, stronger effect = lower value
  normalized growth: 0.953
Locus YGL240W, strain doc1, stronger effect = lower value
  normalized growth: 0.989
Locus YGL248W, strain PDE1, stronger effect = lower value
  normalized growth: 0.979
Locus YGL253W, strain hxk2, stronger effect = lower value
  normalized growth: 0.949
Locus YGR078C, strain PAC10, stronger effect = lower value
  normalized growth: 0.984
Locus YGR135W, strain pre9, stronger effect = lower value
  normalized growth: 0.931
Locus YGR252W, strain gcn5, stronger effect = lower value
  normalized growth: 0.96
Locus YHR013C, strain ard1, stronger effect = lower value
  normalized growth: 0.959
Locus YHR027C, strain rpn1, stronger effect = lower value
  normalized growth: 0.973
Locus YHR030C, strain SLT2, stronger effect = lower value
  normalized growth: 0.956 and 1
Locus YHR079C, strain IRE1 (second series), stronger effect = lower value
  normalized growth: 0.953
Locus YHR079C, strain IRE1, stronger effect = lower value
  normalized growth: 0.992
Locus YHR094C, strain hxt1, stronger effect = lower value
  normalized growth: 0.939
Locus YHR129C, strain ARP1, stronger effect = lower value
  normalized growth: 0.972
Locus YHR142W, strain chs7, stronger effect = lower value
  normalized growth: 0.925
Locus YHR200W, strain rpn10, stronger effect = lower value
  normalized growth: 0.946
Locus YIL066C, strain RNR3, stronger effect = lower value
  normalized growth: 0.957
Locus YIL073C, strain SPO22, stronger effect = lower value
  normalized growth: 0.919
Locus YIL125W, strain kgd1, stronger effect = lower value
  normalized growth: 0.978
Locus YIR030C, strain dcg1, stronger effect = lower value
  normalized growth: 0.958
Locus YJL092W, strain hpr5, stronger effect = lower value
  normalized growth: 0.946
Locus YJL095W, strain BCK1 (second series), stronger effect = lower value
  normalized growth: 0.954
Locus YJL095W, strain BCK1, stronger effect = lower value
  normalized growth: 0.944 and 0.971
Locus YJL115W, strain asf1, stronger effect = lower value
  normalized growth: 0.962
Locus YJL129C, strain trk1, stronger effect = lower value
  normalized growth: 0.789 (active)
Locus YJL134W, strain LCB3, stronger effect = lower value
  normalized growth: 0.942
Locus YJL154C, strain vps35, stronger effect = lower value
  normalized growth: 0.958
Locus YJL164C, strain tpk1, stronger effect = lower value
  normalized growth: 0.967
Locus YJL166W, strain qcr8, stronger effect = lower value
  normalized growth: 0.966
Locus YJL168C, strain set2, stronger effect = lower value
  normalized growth: 0.93 (active)
Locus YJL187C, strain SWE1 (second series), stronger effect = lower value
  normalized growth: 0.943

From PubChem BioAssay AID1159580 (chemical genetic matrix, 2015)
